# Inconclusive results are not listed. Unmarked numbers belong to inactive results. Activity calls are given as the source filed them. Calls come from the whole dose curve; as a rule, active = well fitted curve in the direction sought with a large enough effect; inconclusive = small, poorly fitted or top-dose-only effect, or another doubt; inactive = no such curve, though single readings can be large; an effect the other way counts as inactive or inconclusive.
# How the values were obtained:
# [1] = Quantitative High-Throughput drug screen in 47 multiple myeloma cell lines against the NCATS MIPE library collection: INA6_PLB cell viability assay (AID 1918965; note: nearly all actives have a fitted effect of over 55% in size)
# Summary of the method: (§1)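 CellTiter-Glo luminescence (ATP) after 48 h compound exposure, 37C/5% CO2; 500 cells/well; MIPE 4.0 approved/investigational drugs pinned in; DMSO = 100%, media only = 0% viability.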
# [2] = Quantitative High-Throughput drug screen in 47 multiple myeloma cell lines against the NCATS MIPE library collection: H1112_PLB cell viability assay (AID 1918967; note: nearly all actives have a fitted effect of over 30% in size)
# Summary of the method: (§2)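 Approved and investigational drugs from MIPE 4.0 were added by pin tool to 500 cells per well. After 48 hours at 37C, ATP-based CellTiter-Glo luminescence indicated remaining viability.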
# [3] = Quantitative High-Throughput drug screen in 47 multiple myeloma cell lines against the NCATS MIPE library collection: KMS12BM_JCRB cell viability assay (AID 1918971); note: nearly all actives have a fitted effect of over 35% in size
# Summary of the method: (§3)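 qHTS of the MIPE 4.0 collection: 500 myeloma cells/well, 48 h drug exposure at 37C in 5% CO2, then CellTiter-Glo for 5 min at room temperature before luminescence reading.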
# [4] = Quantitative High-Throughput drug screen in 47 multiple myeloma cell lines against the NCATS MIPE library collection: MOLP8_DSMZ cell viability assay (AID 1918977); note: nearly all actives have a fitted effect of over 45% in size
# Summary of the method: (§4)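 500 cells/well; MIPE 4.0 drugs pin-transferred; 48 h, 37C, 5% CO2. CellTiter-Glo, 5 min RT, luminescence. Controls: DMSO 100%, media 0%.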
# [5] = Quantitative High-Throughput drug screen in 47 multiple myeloma cell lines against the NCATS MIPE library collection: OCIMY1_PLB cell viability assay (AID 1918979); note: nearly all actives have a fitted effect of over 35% in size
# Summary of the method: as §4
# [6] = Quantitative High-Throughput drug screen in 47 multiple myeloma cell lines against the NCATS MIPE library collection: MM1S_ATCC cell viability assay (AID 1918980); note: nearly all actives have a fitted effect of over 45% in size
# Summary of the method: as §4
# [7] = Quantitative High-Throughput drug screen in 47 multiple myeloma cell lines against the NCATS MIPE library collection: JIM1_ECACC cell viability assay (AID 1918964)
# Summary of the method: as §2
# [8] = Quantitative High-Throughput drug screen in 47 multiple myeloma cell lines against the NCATS MIPE library collection: KMS12PE_JCRB cell viability assay (AID 1918972); note: nearly all actives have a fitted effect of over 30% in size
# Summary of the method: as §1
# [9] = Quantitative High-Throughput drug screen in 47 multiple myeloma cell lines against the NCATS MIPE library collection: MMM1_PLB cell viability assay (AID 1918976); note: nearly all actives have a fitted effect of over 35% in size
# Summary of the method: as §4
# [10] = Quantitative High-Throughput drug screen in 47 multiple myeloma cell lines against the NCATS MIPE library collection: LP1_DSMZ cell viability assay (AID 1918982); note: nearly all actives have a fitted effect of over 35% in size
# Summary of the method: as §4
# [11] = Quantitative High-Throughput drug screen in 47 multiple myeloma cell lines against the NCATS MIPE library collection: JIM3_ECACC cell viability assay (AID 1918963; note: nearly all actives have a fitted effect of over 35% in size)
# Summary of the method: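 Steps: seed 500 cells per well; pin-transfer MIPE 4.0 library; incubate 48 h at 37C, 5% CO2, humidified; add CellTiter-Glo, 5 min room temperature; read luminescence.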
# [12] = Quantitative High-Throughput drug screen in 47 multiple myeloma cell lines against the NCATS MIPE library collection: Karpas25_ECACC cell viability assay (AID 1918968; note: nearly all actives have a fitted effect of over 35% in size)
# Summary of the method: as §2
# [13] = Quantitative High-Throughput drug screen in 47 multiple myeloma cell lines against the NCATS MIPE library collection: NCIH929_DSMZ cell viability assay (AID 1918978); note: nearly all actives have a fitted effect of over 35% in size
# Summary of the method: as §4
# [14] = Quantitative High-Throughput drug screen in 47 multiple myeloma cell lines against the NCATS MIPE library collection: KMS27_JCRB cell viability assay (AID 1918970); details: KMS27 myeloma cells, CellTiter-Glo ATP viability, 48 h; viability (% of DMSO): at 45.8 µM (top of the series); note: nearly all actives have a fitted effect of over 30% in size
# Summary of the method: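 ATP-based viability (CellTiter-Glo luminescence) is measured in cells treated 48 h with approved and investigational drugs at 37 °C. Controls are DMSO-only wells for full viability and media-only wells for none.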
# [15] = Quantitative High-Throughput drug screen in 47 multiple myeloma cell lines against the NCATS MIPE library collection: KMS20_JCRB cell viability assay (AID 1918973); note: nearly all actives have a fitted effect of over 45% in size
# Summary of the method: as §2
# [16] = Quantitative High-Throughput drug screen in 47 multiple myeloma cell lines against the NCATS MIPE library collection: KMS21BM_JCRB cell viability assay (AID 1918974); details: ATP luminescence, 48 h; viability: at 45.8 µM (top of the series)
# Summary of the method: as §2
# [17] = Quantitative High-Throughput drug screen in 47 multiple myeloma cell lines against the NCATS MIPE library collection: MM1R_ATCC cell viability assay (AID 1918981); note: nearly all actives have a fitted effect of over 35% in size
# Summary of the method: as §4
# [18] = Quantitative High-Throughput drug screen in 47 multiple myeloma cell lines against the NCATS MIPE library collection: JJN3_DSMZ cell viability assay (AID 1918966; note: nearly all actives have a fitted effect of over 50% in size)
# Summary of the method: as §2
# [19] = Quantitative High-Throughput drug screen in 47 multiple myeloma cell lines against the NCATS MIPE library collection: KMS26_JCRB cell viability assay (AID 1918975); note: nearly all actives have a fitted effect of over 45% in size
# Summary of the method: as §3
# Potency is the fitted concentration of half-maximal effect.
smiles,measurement,setting,value
CCc1cc(C(C)=NOCc2ccc(C3CCCCC3)c(C(F)(F)F)c2)ccc1CN1CC(C(=O)O)C1,Potency,[1],inactive
same,Potency,[2],14.8 µM (active)
same,Potency,[3],18.7 µM (active)
same,Potency,[4],inactive
same,Potency,[5],inactive
same,Potency,[6],inactive
Cc1ccc(-n2[nH]c(C)c(N=Nc3cccc(-c4cccc(C(=O)O)c4)c3O)c2=O)cc1C,Potency,[7],13.2 µM (active)
same,Potency,[1],23.5 µM (active)
same,Potency,[2],20.9 µM (active)
same,Potency,[3],23.5 µM (active)
same,Potency,[8],inactive
same,Potency,[9],20.9 µM (active)
same,Potency,[4],23.5 µM (active)
same,Potency,[6],18.7 µM (active)
same,Potency,[10],16.6 µM (active)
CN(N=O)C(=O)N[C@H]1C(O)OC(CO)[C@@H](O)[C@H]1O (some centres not stated),Potency,[11],inactive
same,Potency,[2],inactive
same,Potency,[12],inactive
same,Potency,[13],inactive
same,Potency,[10],inactive
CC(O)(C#Cc1ccc2c(c1)N(c1nc(N)ncc1Cl)CC2)c1nccs1 (configuration not stated),Potency,[1],8.33 µM (active)
same,Potency,[2],1.18 µM (active)
same,Potency,[12],3.72 µM (active)
same,Potency,[14],20.9 µM (active)
same,Potency,[8],13.2 µM (active)
same,Potency,[15],2.64 µM (active)
same,Potency,[16],0.332 µM (active)
same,Potency,[9],20.9 µM (active)
same,Potency,[13],1.18 µM (active)
same,Potency,[5],14.8 µM (active)
same,Potency,[6],11.8 µM (active)
same,Potency,[17],18.7 µM (active)
CCCCCCCN(CC)CCCC(O)c1ccc(NS(C)(=O)=O)cc1 (configuration not stated),Potency,[18],inactive
same,Potency,[14],20.9 µM (active)
same,Potency,[3],inactive
same,Potency,[8],16.6 µM (active)
same,Potency,[17],inactive
Cc1[nH]c(C=C2C(=O)Nc3ccccc32)c(C)c1CCC(=O)O,Potency,[7],2.96 µM (active)
same,Potency,[1],3.72 µM (active)
same,Potency,[18],18.7 µM (active)
same,Potency,[2],4.18 µM (active)
same,Potency,[12],10.5 µM (active)
same,Potency,[14],5.9 µM (active)
same,Potency,[3],5.9 µM (active)
same,Potency,[8],9.35 µM (active)
same,Potency,[15],11.8 µM (active)
same,Potency,[16],11.8 µM (active)
same,Potency,[13],7.43 µM (active)
same,Potency,[6],0.0833 µM (active)
same,Potency,[17],0.526 µM (active)
CC(=O)OCC(=O)[C@@]12N=C(C)O[C@H]1C[C@H]1[C@@H]3CCC4=CC(=O)C=C[C@]4(C)[C@@H]3[C@@H](O)C[C@@]12C,Potency,[1],11.8 µM (active)
same,Potency,[12],5.26 µM (active)
same,Potency,[3],inactive
same,Potency,[8],inactive
same,Potency,[19],inactive
same,Potency,[9],inactive
same,Potency,[4],16.6 µM (active)
same,Potency,[6],5.9 µM (active)
same,Potency,[17],inactive
O=C(Nc1ccc(Oc2ccnc3[nH]ccc23)c(F)c1)c1cccn(-c2ccc(F)cc2)c1=O,Potency,[18],20.9 µM (active)
same,Potency,[8],inactive
same,Potency,[15],inactive
same,Potency,[5],inactive
same,Potency,[6],inactive
same,Potency,[17],10.5 µM (active)
same,Potency,[10],inactive
CC(N[C@H]1CCCC[C@H]1NC(=O)c1ccc(Cl)cc1)c1cccc2ccccc12 (some centres not stated),Potency,[2],20.9 µM (active)
same,Potency,[12],14.8 µM (active)
same,Potency,[14],0.118 µM (active)
same,Potency,[19],inactive
same,Potency,[4],inactive
same,Potency,[5],inactive
same,Potency,[6],8.33 µM (active)
same,Potency,[10],inactive
C=C1C(=CC=C2CCC[C@]3(C)[C@@H]([C@H](C)CCCC(C)(C)O)CC[C@@H]23)C[C@@H](O)C[C@@H]1O,Potency,[1],5.9 µM (active)
same,Potency,[2],7.43 µM (active)
same,Potency,[12],5.9 µM (active)
same,Potency,[14],1.66 µM (active)
same,Potency,[3],20.9 µM (active)
same,Potency,[8],6.62 µM (active)
same,Potency,[19],18.7 µM (active)
same,Potency,[9],20.9 µM (active)
same,Potency,[4],16.6 µM (active)
same,Potency,[13],3.72 µM (active)
same,Potency,[5],inactive
same,Potency,[6],1.48 µM (active)
same,Potency,[10],20.9 µM (active)
COc1ccc(CCC(=O)c2c(O)cc(O[C@@H]3O[C@H](CO)[C@@H](O)[C@H](O)[C@@H]3O[C@@H]3O[C@@H](C)[C@H](O)[C@@H](O)[C@@H]3O)cc2O)cc1O,Potency,[11],18.7 µM (active)
same,Potency,[12],9.35 µM (active)
same,Potency,[14],inactive
same,Potency,[3],inactive
same,Potency,[8],inactive
same,Potency,[19],inactive
same,Potency,[9],inactive
same,Potency,[5],inactive
same,Potency,[6],9.35 µM (active)
same,Potency,[17],inactive
same,Potency,[10],inactive
COc1ccc(Nc2nccc(NCCO)n2)cc1,Potency,[11],inactive
same,Potency,[2],inactive
same,Potency,[12],inactive
same,Potency,[14],inactive
same,Potency,[19],inactive
same,Potency,[13],inactive
CC(=CC(=O)Nc1ccccc1C(=O)O)c1ccc2ccccc2c1,Potency,[12],20.9 µM (active)
same,Potency,[8],23.5 µM (active)
same,Potency,[13],7.43 µM (active)
same,Potency,[5],inactive
same,Potency,[6],8.33 µM (active)
O=c1[nH]c(=O)n([C@H]2C[C@@H](O)[C@@H](CO)O2)cc1F,Potency,[7],18.7 µM (active)
same,Potency,[1],1.32 µM (active)
same,Potency,[2],4.69 µM (active)
same,Potency,[14],9.35 µM (active)
same,Potency,[3],20.9 µM (active)
same,Potency,[8],7.43 µM (active)
same,Potency,[9],18.7 µM (active)
same,Potency,[6],11.8 µM (active)
same,Potency,[10],10.5 µM (active)
OC[C@H]1OC(O)C[C@@H](O)[C@H]1O (some centres not stated),Potency,[11],inactive
same,Potency,[2],inactive
same,Potency,[14],inactive
same,Potency,[19],inactive
same,Potency,[9],inactive
same,Potency,[4],inactive
same,Potency,[5],inactive
same,Potency,[6],inactive
same,Potency,[10],inactive
CCn1c(=O)c2c(nc(C=Cc3ccc(OC)c(OC)c3)n2C)n(CC)c1=O,Potency,[18],inactive
same,Potency,[2],inactive
same,Potency,[12],inactive
same,Potency,[14],11.8 µM (active)
same,Potency,[3],inactive
same,Potency,[8],20.9 µM (active)
same,Potency,[19],inactive
same,Potency,[4],inactive
same,Potency,[13],inactive
same,Potency,[5],inactive
same,Potency,[6],26.4 µM (active)
same,Potency,[17],inactive
same,Potency,[10],inactive
C=C[C@@H]1CN2CCC1C[C@H]2[C@H](O)c1ccnc2ccc(OC)cc12 (some centres not stated),Potency,[11],inactive
same,Potency,[2],inactive
same,Potency,[14],inactive
same,Potency,[3],inactive
same,Potency,[4],inactive
same,Potency,[13],inactive
same,Potency,[5],inactive
same,Potency,[10],inactive
Cc1cc(C(=O)NOCCO)c(Nc2ccc(I)cc2F)n(C)c1=O,Potency,[7],inactive
same,Potency,[18],4.69 µM (active)
same,Potency,[14],0.0026 µM (active)
same,Potency,[19],inactive
same,Potency,[13],0.0074 µM (active)
same,Potency,[5],inactive
same,Potency,[6],2.96 µM (active)
same,Potency,[17],inactive
same,Potency,[10],inactive
